These results are taken from PubChem BioAssay (NCATS).

Assay [1] in a line: Primary qHTS for inhibitors of nuclear receptor binding SET domain protein 2 (NSD2) in an RCH-ACV wild type WT cells (2C) (AID 1645877). Further: nearly all actives have a fitted effect of over 70% in size. Further: potency means the concentration at half of the fitted maximal effect. On activity change, negative = cell killing: on the % scale 0 is the no-effect control and ±100 the full control effect. Background: qHTS replaces the single test concentration by a dilution series.
Assay [2] concerns the target Metallo-beta-lactamase type 2 (Klebsiella pneumoniae) (UniProt C7C422). The assay can be described thus: qHTS to identify inhibitors of the New Delhi Metallo-beta-lactamase (NDM): assay validation screen against the NCATS LOPAC Collection (AID 1794843).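 Further: nitrocefin turnover by NDM-1 measured as 485 nm absorbance at plateau; on the % scale 0 is the no-effect control and ±100 the full control effect.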 A digest of the protocol:
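NDM-1 at 2 nM final in 50 mM HEPES pH 7.0 with 1 uM ZnSO4 and 0.01% Tween20 was preincubated with library compounds in DMSO. Nitrocefin (50 uM stock) was then added, and absorbance at 485 nm was read at the kinetic plateau.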

The target of assay [3] is Glutathione peroxidase 1 (Homo sapiens) (UniProt P07203). The experiment in a line: Primary qHTS Assay for Inhibitors of Recombinant Selenoprotein Glutathione Peroxidase 1 (GPX1) (AID 1845191). Further: nearly all actives have a fitted effect of over 65% in size. On activity, negative = inhibition: on the % scale 0 is the no-effect control and ±100 the full control effect. An outline of the steps: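 Recombinant GPX1 (10 nM final) was preincubated with compound for 30 min at room temperature, then reacted with 1 mM GSH, 0.5 mM CHP, 0.5 mM NADPH and 100 nM glutathione reductase; NADPH fluorescence (340/450 nm) was read at 0 and 15 min.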

The target in assay [4] is Phospholipid hydroperoxide glutathione peroxidase GPX4 (Homo sapiens) (UniProt P36969). The assay can be described thus: Primary qHTS Assay for Inhibitors of Recombinant Selenoprotein Glutathione Peroxidase 4 (GPX4) (AID 1845192). Further: nearly all actives have a fitted effect of over 65% in size. Particulars: outcome: dose series up to 50 µM unless noted. A digest of the protocol: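 GR-coupled readout: 100 nM GR, 1 mM GSH, 0.5 mM NADPH; NADPH fluorescence (ex 340/em 450 nm) read at t=0 and after 15 min RT. GPX4 200 nM, preincubated 30 min with compound; substrate 0.5 mM CHP.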

Assay [5] can be described thus: qHTS profiling for inhibitors of Plasmodium falciparum proliferation (AID 504749). Further: potency means the concentration at half of the fitted maximal effect.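 On activity, negative = inhibition: 0% = DMSO vehicle and full inhibition = artemisinin control.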 On all read-outs here: nearly all actives have a fitted effect of over 60% in size. As to conditions: P. falciparum in erythrocytes, SYBR Green DNA, 72 h; for activity, negative = inhibition: at 28.7 µM (top of the series). An outline of the steps: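 Parasite proliferation within erythrocytes, 72 h exposure. Endpoint: SYBR Green I fluorescence after overnight lysis at room temperature. Controls: 0.29 uM artemisinin, DMSO.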

Records with an inconclusive call do not appear. Unmarked numbers belong to inactive results. Calls of active or inactive are those of the source. The call rests on the fitted dose curve; in most records, active means well fitted curve in the direction sought with a large enough effect; inconclusive means small, poorly fitted or top-dose-only effect, or another doubt; inactive means no such curve, though single readings can be large; an effect the other way counts as inactive or inconclusive.

Sequence of Glutathione peroxidase 1 (Homo sapiens) (P07203 whole entry, looked up): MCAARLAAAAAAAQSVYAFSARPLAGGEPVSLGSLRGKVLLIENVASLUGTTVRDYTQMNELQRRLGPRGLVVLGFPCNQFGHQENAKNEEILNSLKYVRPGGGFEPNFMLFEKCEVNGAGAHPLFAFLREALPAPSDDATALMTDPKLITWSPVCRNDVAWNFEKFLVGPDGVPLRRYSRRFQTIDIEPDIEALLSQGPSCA
Sequence of Phospholipid hydroperoxide glutathione peroxidase GPX4 (Homo sapiens) (P36969 whole entry, looked up): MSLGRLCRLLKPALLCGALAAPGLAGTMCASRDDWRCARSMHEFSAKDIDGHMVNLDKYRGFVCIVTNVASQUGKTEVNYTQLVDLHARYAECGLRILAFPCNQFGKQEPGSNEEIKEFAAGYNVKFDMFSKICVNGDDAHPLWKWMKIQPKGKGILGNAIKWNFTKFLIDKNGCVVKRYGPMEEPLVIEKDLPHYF
Sequence of Metallo-beta-lactamase type 2 (Klebsiella pneumoniae) (C7C422 whole entry, looked up): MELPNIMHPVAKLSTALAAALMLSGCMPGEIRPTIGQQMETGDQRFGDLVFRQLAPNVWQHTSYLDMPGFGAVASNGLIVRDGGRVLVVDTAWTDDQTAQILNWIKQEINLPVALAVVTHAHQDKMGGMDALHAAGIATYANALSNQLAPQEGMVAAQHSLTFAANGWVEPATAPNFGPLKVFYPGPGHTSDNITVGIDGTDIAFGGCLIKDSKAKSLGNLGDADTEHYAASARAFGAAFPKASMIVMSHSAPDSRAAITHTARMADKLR

Take `NC/C=C/C(=O)O`: the Potency result in assay [1], in assay [2] and in assay [3] was “inactive” throughout. The result in assay [4] was inactive. The activity, negative = inhibition is 13.5% in assay [5] (parasite line A) and 11.1% in assay [5] (parasite line B).
Take `CCN(CC)CC(=O)Nc1c(C)cccc1C`: the Potency result in assay [1], in assay [2] and in assay [3] was “inactive” throughout. Besides, in assay [4], the outcome was inactive. Further, the figures for the activity, negative = inhibition in assay [5] (parasite line A) and in assay [5] (parasite line B) were 7.16% and 15.8%, respectively.
Regarding `Brc1c(NC2=NCCN2)ccc2nccnc12`, the Potency entry in assay [1], in assay [2] and in assay [3] was “inactive” throughout. Moreover, the results for the activity, negative = inhibition in assay [5] (parasite line A) and in assay [5] (parasite line B) were 0% and 3.95%, respectively.
In the case of `Cc1ccc(=O)n(-c2ccccc2)c1`, the Potency entry in assay [1], in assay [2] and in assay [3] was “inactive” in each case. Moreover, the result in assay [4] was inactive. Moreover, the activity, negative = inhibition is 12.4% in assay [5] (parasite line A) and 18.6% in assay [5] (parasite line B).
As to `Nc1c2c(nc3ccccc13)CCCC2O` (stereo not given), the Potency result in assay [1], in assay [2] and in assay [3] was “inactive” in each case. In addition, the values for the activity, negative = inhibition in assay [5] (parasite line A) and in assay [5] (parasite line B) were -3.4% and 3.67%, respectively.
`COc1ccc([C@@H]2Sc3ccccc3N(CCN(C)C)C(=O)[C@@H]2OC(C)=O)cc1`: the Potency entry in assay [1], in assay [2] and in assay [3] was “inactive” in each case. The outcome in assay [4] was inactive. The activity, negative = inhibition in assay [5] (parasite line A) was 3.17%; in assay [5] (parasite line B) it was 7.3%.
With `COCC(=O)O[C@]1(CCN(C)CCCc2nc3ccccc3[nH]2)CCc2cc(F)ccc2[C@@H]1C(C)C`, the Potency in assay [1] was 9.44 µM (active); in assay [5] (parasite line A), 3.55 µM (active); in assay [5] (parasite line B) it was 5.01 µM (active). Further, the Potency result in assay [2] and in assay [3] was “inactive” in each case. Moreover, the result in assay [4] was inactive.
In the case of `NC(=O)c1cn(Cc2c(F)cccc2F)nn1`, the Potency entry in assay [1], in assay [2] and in assay [3] was “inactive” each time. Also, in assay [4], the result was inactive. For the same compound, the activity, negative = inhibition is 14.6% in assay [5] (parasite line A) and 0.958% in assay [5] (parasite line B).
Turning to `C[N+](C)(C)CCOC(=O)CCC(=O)OCC[N+](C)(C)C`, the Potency result in assay [1], in assay [2] and in assay [3] was “inactive” each time. In addition, the outcome in assay [4] was inactive. The activity, negative = inhibition in assay [5] (parasite line A) was 1.72%; in assay [5] (parasite line B), 1.32%.
`NCCCNCCSP(=O)(O)O`: the activity change, negative = cell killing in assay [1] is 5.49% [at 9.23 µM]. Moreover, the Potency entry in assay [2] and in assay [3] was “inactive” throughout. Moreover, in assay [4], the result was inactive. In addition, the activity, negative = inhibition in assay [5] (parasite line A) was 8.13%; in assay [5] (parasite line B), 13.6%.
With `C[N+](C)(C)CCCCCCCCCC[N+](C)(C)C`, the Potency result in assay [1], in assay [2] and in assay [3] was “inactive” in each case. The Potency in assay [5] (parasite line A) was 3.98 µM (active); in assay [5] (parasite line B), 1.58 µM (active).
`Cc1cc(C)c(/C=C2\C(=O)Nc3ccccc32)[nH]1`: the Potency result in assay [1], in assay [2] and in assay [3] was “inactive” throughout. The outcome in assay [4] was inactive. In addition, the results for the activity, negative = inhibition in assay [5] (parasite line A) and in assay [5] (parasite line B) were 2.71% and 10.1%, respectively.
In the case of `CCn1cc(C(=O)O)c(=O)c2cc3c(cc21)OCO3`, the Potency entry in assay [1], in assay [2] and in assay [3] was “inactive” throughout. In assay [4], the result was inactive. The results for the activity, negative = inhibition in assay [5] (parasite line A) and in assay [5] (parasite line B) were -8.68% and -3.36%, respectively.
